According to PMC8384837, “Expanding the binding specificity for RNA recognition by a PUF domain”:

What was measured:
Experiment in all cases: yeast three-hybrid, YBZ-1, SC-Leu-His + 0.5 mM 3-AT, 4 days
Details in all cases: tags: N-Gal4 AD-HA kept; label: inside an RPR1-promoter hybrid RNA with tandem MS2 sites; ssRNA
[1] = molecular target: PUM1 PUF domain R3-EHG (Homo sapiens, UniProt Q14671 828-1176, C935E;R936H;Q939G)
Summary of the method: (§1)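 The interaction score is the log change in variant frequency from input to selection. Scores were computed in log2 with a pseudocount of 1 for absent variants, using Illumina sequencing of PCR-amplified repeat regions. The input came from four days on SC-Leu and the selection from four days on SC-Leu-His + 0.5 mM 3-AT. The cells were strain YBZ-1 (LexA–MS2 coat fusion, HIS3 reporter) co-expressing Pumilio-1 PUF domain libraries and matching RNA elements from a centromeric plasmid.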

[2] = molecular target: PUM1 PUF domain R3-RTV (Homo sapiens, UniProt Q14671 828-1176, C935R;R936T;Q939V)
Summary of the method: as §1

[3] = molecular target: PUM1 PUF domain R3-LWC (Homo sapiens, UniProt Q14671 828-1176, C935L;R936W;Q939C)
Summary of the method: as §1

[4] = molecular target: T1, PUM1 PUF domain R6-YWL (Homo sapiens, UniProt Q14671 828-1176, N1043Y;Y1044W;Q1047L)
T1 sequence: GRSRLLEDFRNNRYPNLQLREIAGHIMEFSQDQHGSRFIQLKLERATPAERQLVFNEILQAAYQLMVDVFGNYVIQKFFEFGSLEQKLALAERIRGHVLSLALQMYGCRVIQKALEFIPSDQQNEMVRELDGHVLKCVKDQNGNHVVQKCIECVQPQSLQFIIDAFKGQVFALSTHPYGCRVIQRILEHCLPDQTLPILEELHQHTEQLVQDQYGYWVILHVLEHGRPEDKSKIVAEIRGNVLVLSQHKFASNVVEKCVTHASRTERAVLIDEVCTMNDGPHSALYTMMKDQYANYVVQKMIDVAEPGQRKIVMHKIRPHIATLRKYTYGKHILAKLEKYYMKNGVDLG
Summary of the method: as §1

[5] = molecular target: PUM1 PUF domain R5-GRV (Homo sapiens, UniProt Q14671 828-1176, C1007G;Q1011V)
Summary of the method: as §1

[6] = molecular target: PUM1 PUF domain R1-SKR (Homo sapiens, UniProt Q14671 828-1176, R864K;Q867R)
Summary of the method: as §1

[7] = molecular target: PUM1 PUF domain R1-RYQ (Homo sapiens, UniProt Q14671 828-1176, S863R;R864Y)
Summary of the method: as §1

[8] = molecular target: PUM1 PUF domain R1-KPL (Homo sapiens, UniProt Q14671 828-1176, S863K;R864P;Q867L)
Summary of the method: as §1

[9] = molecular target: PUM1 PUF domain R1-RPC (Homo sapiens, UniProt Q14671 828-1176, S863R;R864P;Q867C)
Summary of the method: as §1

[10] = molecular target: PUM1 PUF domain R4-DWG (Homo sapiens, UniProt Q14671 828-1176, N971D;H972W;Q975G)
Summary of the method: as §1

[11] = molecular target: PUM1 PUF domain R2-LWQ (Homo sapiens, UniProt Q14671 828-1176, N899L;Y900W)
Summary of the method: as §1

[12] = molecular target: PUM1 PUF domain R2-DRQ (Homo sapiens, UniProt Q14671 828-1176, N899D;Y900R)
Summary of the method: as §1

[13] = molecular target: PUM1 PUF domain R3-YYS (Homo sapiens, UniProt Q14671 828-1176, C935Y;R936Y;Q939S)
Summary of the method: as §1

[14] = molecular target: PUM1 PUF domain R3-GPE (Homo sapiens, UniProt Q14671 828-1176, C935G;R936P;Q939E)
Summary of the method: as §1

[15] = molecular target: PUM1 PUF domain R5-HLE (Homo sapiens, UniProt Q14671 828-1176, C1007H;R1008L;Q1011E)
Summary of the method: as §1

[16] = molecular target: PUM1 PUF domain R4-WHG (Homo sapiens, UniProt Q14671 828-1176, N971W;Q975G)
Summary of the method: as §1

[17] = molecular target: PUM1 PUF domain R4-HWP (Homo sapiens, UniProt Q14671 828-1176, N971H;H972W;Q975P)
Summary of the method: as §1

[18] = molecular target: PUM1 PUF domain R4-GPT (Homo sapiens, UniProt Q14671 828-1176, N971G;H972P;Q975T)
Summary of the method: as §1

[19] = molecular target: PUM1 PUF domain R5-LNA (Homo sapiens, UniProt Q14671 828-1176, C1007L;R1008N;Q1011A)
Summary of the method: as §1

[20] = molecular target: PUM1 PUF domain R7-VVK (Homo sapiens, UniProt Q14671 828-1176, S1079V;N1080V;E1083K)
Summary of the method: as §1

In the case of “GGCUAGAACUAGUGGAUCCCCCGGCGCCCGGCGGCUCGAGCCCGGGUAAGUGUAAUUAGUCUGCAUGCCGCCGGGCGCCAUGCCUGCAGGUCGACUCUAGAAAACAUG”, the binding signal [1] was 5.05 log2 enrichment (interaction score), the binding signal [2] was 2.72 log2 enrichment (interaction score) and the binding signal [3] was 2.16 log2 enrichment (interaction score).

For “GGCUAGAACUAGUGGAUCCCCCGGCGCCCGGCGGCUCGAGCCCGGGUAAGUGAAAAUAGUCUGCAUGCCGCCGGGCGCCAUGCCUGCAGGUCGACUCUAGAAAACAUG”, the binding signal [4] was 7.77 log2 enrichment (interaction score).

With “GGCUAGAACUAGUGGAUCCCCCGGCGCCCGGCGGCUCGAGCCCGGGUAAGUGUGAAUAGUCUGCAUGCCGCCGGGCGCCAUGCCUGCAGGUCGACUCUAGAAAACAUG” the binding signal [5] was 2.53 log2 enrichment (interaction score).

In the case of “GGCUAGAACUAGUGGAUCCCCCGGCGCCCGGCGGCUCGAGCCCGGGUAAGUGUAAAUCGUCUGCAUGCCGCCGGGCGCCAUGCCUGCAGGUCGACUCUAGAAAACAUG”, the binding signal [6] was 3.09 log2 enrichment (interaction score), the binding signal [7] was 5.27 log2 enrichment (interaction score) and the binding signal [8] was 2.58 log2 enrichment (interaction score). The binding signal [9] was 2.57 log2 enrichment (interaction score).

For “GGCUAGAACUAGUGGAUCCCCCGGCGCCCGGCGGCUCGAGCCCGGGUAAGUGUACAUAGUCUGCAUGCCGCCGGGCGCCAUGCCUGCAGGUCGACUCUAGAAAACAUG”, the binding signal [10] was 2.61 log2 enrichment (interaction score).

With “GGCUAGAACUAGUGGAUCCCCCGGCGCCCGGCGGCUCGAGCCCGGGUAAGUGUAAAAAGUCUGCAUGCCGCCGGGCGCCAUGCCUGCAGGUCGACUCUAGAAAACAUG” the binding signal [11] was 8.53 log2 enrichment (interaction score) and the binding signal [12] was 2.96 log2 enrichment (interaction score).

For “GGCUAGAACUAGUGGAUCCCCCGGCGCCCGGCGGCUCGAGCCCGGGUAAGUGUAAGUAGUCUGCAUGCCGCCGGGCGCCAUGCCUGCAGGUCGACUCUAGAAAACAUG”, the binding signal [1] was 4.29 log2 enrichment (interaction score), the binding signal [13] was 6.91 log2 enrichment (interaction score) and the binding signal [3] was 3.65 log2 enrichment (interaction score). For the same sequence, the binding signal [14] was 5.98 log2 enrichment (interaction score).

For “GGCUAGAACUAGUGGAUCCCCCGGCGCCCGGCGGCUCGAGCCCGGGUAAGUGUCAAUAGUCUGCAUGCCGCCGGGCGCCAUGCCUGCAGGUCGACUCUAGAAAACAUG”, the binding signal [15] was 0.68 log2 enrichment (interaction score).

“GGCUAGAACUAGUGGAUCCCCCGGCGCCCGGCGGCUCGAGCCCGGGUAAGUGUAUAUAGUCUGCAUGCCGCCGGGCGCCAUGCCUGCAGGUCGACUCUAGAAAACAUG” was tested, and the binding signal [16] was 3.79 log2 enrichment (interaction score), the binding signal [10] was 4.56 log2 enrichment (interaction score) and the binding signal [17] was 4.4 log2 enrichment (interaction score). The binding signal [18] was 2.14 log2 enrichment (interaction score).

“GGCUAGAACUAGUGGAUCCCCCGGCGCCCGGCGGCUCGAGCCCGGGUAAGUGUUAAUAGUCUGCAUGCCGCCGGGCGCCAUGCCUGCAGGUCGACUCUAGAAAACAUG” was tested, and the binding signal [19] was 4.02 log2 enrichment (interaction score), the binding signal [5] was 3.07 log2 enrichment (interaction score) and the binding signal [15] was 2.54 log2 enrichment (interaction score).

With “GGCUAGAACUAGUGGAUCCCCCGGCGCCCGGCGGCUCGAGCCCGGGUAAGUGUAAAUUGUCUGCAUGCCGCCGGGCGCCAUGCCUGCAGGUCGACUCUAGAAAACAUG” the binding signal [7] was 4.14 log2 enrichment (interaction score), the binding signal [8] was 3.37 log2 enrichment (interaction score) and the binding signal [9] was 1.56 log2 enrichment (interaction score).

For “GGCUAGAACUAGUGGAUCCCCCGGCGCCCGGCGGCUCGAGCCCGGGUAAGUUUAAAUAGUCUGCAUGCCGCCGGGCGCCAUGCCUGCAGGUCGACUCUAGAAAACAUG”, the binding signal [20] was 3.27 log2 enrichment (interaction score).

For “GGCUAGAACUAGUGGAUCCCCCGGCGCCCGGCGGCUCGAGCCCGGGUAAGUGUAAAUAGUCUGCAUGCCGCCGGGCGCCAUGCCUGCAGGUCGACUCUAGAAAACAUG”, the binding signal [11] was 1.66 log2 enrichment (interaction score), the binding signal [1] was 2.53 log2 enrichment (interaction score) and the binding signal [7] was 2.21 log2 enrichment (interaction score). For the same sequence, the binding signal [10] was 5.39 log2 enrichment (interaction score), the binding signal [17] was 5.47 log2 enrichment (interaction score) and the binding signal [5] was 2.75 log2 enrichment (interaction score). The binding signal [18] was 2.42 log2 enrichment (interaction score) and the binding signal [15] was 1.15 log2 enrichment (interaction score).
